Measured values published in PubChem BioAssay (Tox21).
Records with an inconclusive call do not appear. Calls of active or inactive are those of the source. Unless noted, the call rests on the fitted dose curve; in most records, active means well fitted curve in the direction sought with a large enough effect in the repeat runs; inconclusive means weak or mixed curves; inactive means no such curve, though single readings can be large; an effect the other way counts as inactive or inconclusive.

Experiments:
[1] = qHTS assay to identify small molecule HDAC inhibitors - cell viability counter screen (AID 1259365); further: series mostly up to about 92 µM; nearly all actives have a fitted effect of over 50% in size
Summary of the method: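 To flag cytotoxic hits, 1,500 wild-type HCT-116 cells per well, plated the day before, receive test compounds for 2hr at 37 C before CellTiter-Glo reagent and a luminescence read.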

[2] = qHTS assay to identify small molecule agonists of the sonic hedgehog signaling (Shh) pathway - cell viability counter screen (AID 1259366); further: nearly all actives have a fitted effect of over 50% in size
Summary of the method: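 Fluorescence from CellTiter-Fluor reports live cells in this counter screen. NIH/3T3-derived Gli1-Luc reporter cells receive test compounds for 24hr at 37C; reagent goes in at 23hr.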

[3] = qHTS assay to identify small molecule antagonists of the sonic hedgehog signaling (Shh) pathway - cell viability counter screen (AID 1259367); further: nearly all actives have a fitted effect of over 55% in size
Summary of the method: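 Cells: 3T3 Gli1-Luc, 2,000/well, 4 hr pre-incubation. Compounds in DMSO, then conditioned medium. Incubation 24 hr, 37C, 5% CO2. CellTiter-Fluor at 23 hr, 1 hr, fluorescence.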

[4] = qHTS assay to identify small molecule agonists of the sonic hedgehog signaling (Shh) pathway (AID 1259368; calls by dose curve; further: series mostly up to about 92 µM; nearly all actives have a fitted effect of over 15% in size)
Summary of the method: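 NIH/3T3-derived 3T3Gli1-Luc cells carrying a stably integrated Gli1 response element–firefly luciferase reporter were plated, left 4 hr at 37 C, then given compounds in DMSO for 24 hr. Luminescence was read 30 min after adding luciferase reagent.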

[5] = qHTS assay to identify small molecule antagonists of the sonic hedgehog signaling (Shh) pathway (AID 1259369; calls by dose curve; further: nearly all actives have a fitted effect of over 45% in size)
Summary of the method: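 NIH/3T3-derived 3T3Gli1-Luc cells with stably integrated Gli1-Luc reporter were preincubated 4hr at 37 C, then given compounds in DMSO plus Shh conditioned medium and incubated 24hr. Firefly luciferase luminescence read after 30min reagent at room temperature.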

[6] = target: Estrogen receptor beta (Homo sapiens) (UniProt Q92731); test: qHTS assay to identify small molecule agonists of the estrogen receptor beta (ER-beta) signaling pathway (AID 1259377; active means well fitted activation curve with a large enough effect in the signal ratio in the repeat runs, not every such curve was filed as active; the % refers to the signal ratio)
Estrogen receptor beta (Homo sapiens), sequence (Q92731 whole entry, looked up): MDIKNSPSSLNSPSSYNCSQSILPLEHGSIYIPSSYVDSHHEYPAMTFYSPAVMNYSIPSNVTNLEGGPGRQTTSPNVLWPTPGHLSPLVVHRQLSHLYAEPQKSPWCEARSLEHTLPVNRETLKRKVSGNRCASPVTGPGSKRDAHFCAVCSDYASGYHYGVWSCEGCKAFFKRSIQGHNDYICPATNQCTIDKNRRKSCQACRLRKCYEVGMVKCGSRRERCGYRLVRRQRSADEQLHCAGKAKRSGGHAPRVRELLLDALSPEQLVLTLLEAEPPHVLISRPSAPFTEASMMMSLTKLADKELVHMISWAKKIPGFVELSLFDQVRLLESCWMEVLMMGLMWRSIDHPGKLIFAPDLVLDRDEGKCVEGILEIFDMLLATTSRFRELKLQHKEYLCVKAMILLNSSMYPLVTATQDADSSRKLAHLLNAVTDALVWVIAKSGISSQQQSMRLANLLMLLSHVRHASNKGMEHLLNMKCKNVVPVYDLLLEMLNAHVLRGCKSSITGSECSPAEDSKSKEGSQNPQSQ
Summary of the method: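 Screening used GripTite ER-beta-UAS-bla cells held in 2% charcoal-stripped FBS medium. After overnight (16 hr) compound incubation at 37C, beta-lactamase activity was detected with a FRET substrate by fluorescence.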

[7] = target: Estrogen receptor beta (Homo sapiens) (UniProt Q92731); test: qHTS assay to identify small molecule antagonists of the estrogen receptor beta (ER-beta) signaling pathway (AID 1259378; active means well fitted inhibition curve with a large enough effect in the signal ratio in the repeat runs, not every such curve was filed as active; the % refers to the signal ratio)
Summary of the method: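 Antagonist mode: compounds added to beta-lactamase reporter HEK293T ER-beta-UAS cells stimulated with E2 (1nM final), 16 hr at 37C. LiveBLAzer B/G FRET substrate, 2 hours room temperature, fluorescence read-out.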

[8] = qHTS assay to identify small molecule agonists of the androgen receptor (AR) signaling pathway in the presence of an antagonist - cell viability counter screen (AID 1259379);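 further: MDA-kb2 human breast cancer cells carrying an MMTV luciferase reporter; series mostly up to about 92 µM; nearly all actives have a fitted effect of over 25% in size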
Summary of the method: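 MDA-kb2 human breast carcinoma cells (stable MMTV-luciferase, AR/GR responsive) were seeded 3,000 cells/well, pre-incubated 5 hr at 37C without CO2, then given 3.0uM nilutamide and compounds at 15 concentrations for 16 hr. Viability was read by CellTiter-Fluor fluorescence.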

[9] = target: Estrogen receptor (Homo sapiens) (UniProt P03372); test: qHTS assay to identify small molecule agonists of the estrogen receptor alpha (ER-alpha) signaling pathway in the presence of an antagonist (AID 1259383; calls by dose curve; further: top concentration of the series differs between compounds; nearly all actives have a fitted effect of over 15% in size)
Estrogen receptor (Homo sapiens), sequence (P03372 whole entry, looked up): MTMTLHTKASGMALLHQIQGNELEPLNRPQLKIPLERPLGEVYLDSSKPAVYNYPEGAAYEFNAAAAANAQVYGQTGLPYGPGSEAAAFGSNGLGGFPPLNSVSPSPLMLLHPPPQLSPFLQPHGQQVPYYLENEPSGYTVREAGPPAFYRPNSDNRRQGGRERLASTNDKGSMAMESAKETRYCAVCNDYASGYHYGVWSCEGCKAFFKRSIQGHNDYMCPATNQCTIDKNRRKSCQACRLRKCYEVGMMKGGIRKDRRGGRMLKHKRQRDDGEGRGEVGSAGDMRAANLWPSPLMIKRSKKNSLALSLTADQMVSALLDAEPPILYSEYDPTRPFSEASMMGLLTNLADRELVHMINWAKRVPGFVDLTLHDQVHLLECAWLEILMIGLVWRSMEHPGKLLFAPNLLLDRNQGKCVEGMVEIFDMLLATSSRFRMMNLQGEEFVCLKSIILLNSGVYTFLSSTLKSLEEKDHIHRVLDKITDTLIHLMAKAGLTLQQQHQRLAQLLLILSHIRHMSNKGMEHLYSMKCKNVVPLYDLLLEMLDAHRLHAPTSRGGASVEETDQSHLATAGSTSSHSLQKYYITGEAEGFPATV
Summary of the method: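 VM7Luc4E2 cells (endogenous full-length ER-alpha, 4×ERE-luciferase) were precultured 5 days in phenol red-free medium with 10% charcoal-stripped FBS, given 10.0nM ICI-182,780 (final), then treated with compounds at 15 concentrations for 22hr at 37C; luminescence read with ONE-Glo.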

[10] = qHTS assay to identify small molecule agonists or antagonists of the thyroid stimulating hormone receptor (TSHR) signaling pathway - wild type cell line counter screen (AID 1259384; calls by dose curve)
Summary of the method: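 Counter screen in untransfected Hek293: compounds (15-point titration, triplicate) plus phosphodiesterase inhibitor Ro20-1724 added after 18 h plating; 30 min RT. Intracellular cAMP via competitive d2/cryptate immunoassay, 1 h incubation.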

[11] = target: Thyrotropin receptor (Homo sapiens) (UniProt P16473); test: qHTS assay to identify small molecule antagonists of the thyroid stimulating hormone receptor (TSHR) signaling pathway (AID 1259385; calls by dose curve; further: nearly all actives have a fitted effect of over 20% in size)
Thyrotropin receptor (Homo sapiens), sequence (P16473 whole entry, looked up): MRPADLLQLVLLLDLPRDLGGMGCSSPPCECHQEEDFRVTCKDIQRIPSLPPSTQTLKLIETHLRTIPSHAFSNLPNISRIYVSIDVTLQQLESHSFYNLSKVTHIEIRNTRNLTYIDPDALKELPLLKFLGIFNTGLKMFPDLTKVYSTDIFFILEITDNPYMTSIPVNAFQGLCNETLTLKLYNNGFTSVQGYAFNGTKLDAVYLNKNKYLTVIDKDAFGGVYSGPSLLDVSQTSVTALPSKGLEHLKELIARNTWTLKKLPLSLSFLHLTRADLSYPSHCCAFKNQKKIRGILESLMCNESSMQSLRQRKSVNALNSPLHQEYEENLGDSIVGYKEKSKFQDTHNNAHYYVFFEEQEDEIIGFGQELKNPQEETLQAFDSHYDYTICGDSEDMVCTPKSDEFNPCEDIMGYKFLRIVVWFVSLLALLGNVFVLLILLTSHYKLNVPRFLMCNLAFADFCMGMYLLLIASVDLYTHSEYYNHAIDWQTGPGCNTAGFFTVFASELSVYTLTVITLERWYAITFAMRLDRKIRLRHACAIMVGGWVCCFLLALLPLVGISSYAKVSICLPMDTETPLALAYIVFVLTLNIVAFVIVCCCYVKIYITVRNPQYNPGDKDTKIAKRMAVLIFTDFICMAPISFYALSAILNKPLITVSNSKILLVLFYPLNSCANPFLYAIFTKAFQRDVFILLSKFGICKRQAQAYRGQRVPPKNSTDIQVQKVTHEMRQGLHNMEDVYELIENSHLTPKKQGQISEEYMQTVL
Summary of the method: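 Antagonist mode: compound-treated TSHR-expressing HEK293 cells were stimulated with 1.5 ng/mL TSH (final) in presence of Ro20-1724 for 30 min at RT. HTRF cAMP detection after 1 h; each compound tested at 15 concentrations, triplicate.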

[12] = qHTS assay to identify small molecule agonists of the estrogen receptor alpha (ER-alpha) signaling pathway in the presence of an antagonist - cell viability counter screen (AID 1259386);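 further: series mostly up to about 92 µM; cells exposed to compounds for 22 h at 37 °C before the viability read; nearly all actives have a fitted effect of over 30% in size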
Summary of the method: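 VM7Luc4E2 cells (endogenous full-length ER-alpha, 4×ERE-luciferase) were held 5 days in phenol red-free medium with 10% charcoal-stripped FBS, plated, then given 10.0nM ICI-182,780 and compounds at 15 concentrations for 22hr at 37C; viability read by CellTiter-Fluor fluorescence.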

[13] = target: Progesterone receptor (Homo sapiens) (UniProt P06401); test: qHTS assay to identify small molecule agonists of the progesterone receptor (PR) signaling pathway (AID 1346784; calls by dose curve; further: nearly all actives have a fitted effect of over 30% in size)
Progesterone receptor (Homo sapiens), sequence (P06401 whole entry, looked up): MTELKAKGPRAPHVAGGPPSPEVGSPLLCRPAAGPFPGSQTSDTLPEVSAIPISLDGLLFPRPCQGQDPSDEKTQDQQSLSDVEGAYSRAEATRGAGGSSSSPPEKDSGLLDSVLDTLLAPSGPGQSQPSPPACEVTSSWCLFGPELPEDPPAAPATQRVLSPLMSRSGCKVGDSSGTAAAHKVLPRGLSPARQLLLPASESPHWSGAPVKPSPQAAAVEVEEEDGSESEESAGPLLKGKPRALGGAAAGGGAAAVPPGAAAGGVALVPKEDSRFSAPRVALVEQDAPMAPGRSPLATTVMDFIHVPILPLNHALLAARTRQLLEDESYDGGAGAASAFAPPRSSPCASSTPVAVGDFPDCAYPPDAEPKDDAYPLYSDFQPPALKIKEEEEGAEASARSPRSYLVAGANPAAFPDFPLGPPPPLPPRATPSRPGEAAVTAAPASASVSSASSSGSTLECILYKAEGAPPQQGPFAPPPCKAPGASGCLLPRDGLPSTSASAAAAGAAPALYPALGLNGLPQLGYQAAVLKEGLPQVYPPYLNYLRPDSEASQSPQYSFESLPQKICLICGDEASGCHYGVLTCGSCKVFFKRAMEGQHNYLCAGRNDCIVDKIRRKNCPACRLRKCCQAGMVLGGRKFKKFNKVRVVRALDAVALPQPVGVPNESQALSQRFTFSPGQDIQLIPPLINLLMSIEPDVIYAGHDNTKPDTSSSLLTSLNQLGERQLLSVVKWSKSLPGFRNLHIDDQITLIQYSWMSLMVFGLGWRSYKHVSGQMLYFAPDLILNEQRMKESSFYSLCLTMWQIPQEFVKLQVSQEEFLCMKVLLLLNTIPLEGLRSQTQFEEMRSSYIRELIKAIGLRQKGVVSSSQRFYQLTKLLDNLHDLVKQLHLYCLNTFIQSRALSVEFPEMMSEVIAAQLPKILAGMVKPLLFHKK
Summary of the method: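 Seed PR-UAS-bla HEK 293T cells (2% charcoal-stripped FBS), incubate 6 hr at 37C; add compounds in DMSO, 16 hr at 37C; add LiveBLAzer B/G substrate, 2 hr RT; read fluorescence intensity.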

[14] = target: Progesterone receptor (Homo sapiens) (UniProt P06401); test: qHTS assay to identify small molecule antagonists of the progesterone receptor (PR) signaling pathway (AID 1346795; active means well fitted inhibition curve with a large enough effect in the signal ratio in the repeat runs, not every such curve was filed as active; the % refers to the signal ratio)
Summary of the method: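 Screening used a GripTite HEK293T line with PR-responsive UAS-beta-lactamase. Cells were challenged with compound in the presence of 1 nM R5020 final for 16 hr at 37C; B/G FRET substrate, 2 hr room temperature, fluorescence.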

[15] = qHTS assay to identify small molecule antagonists of the TGF-beta/Smad signaling pathway - cell viability counter screen (AID 1346824); further: nearly all actives have a fitted effect of over 50% in size
Summary of the method: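 Cytotoxicity counter-screen run in the same wells as the beta-lactamase Smad reporter read: CellTiter-Glo luminescence after 30 min at room temperature. HEK 293T SBE-bla cells had 5 hr compound exposure at 37 C with TGF-beta1 (0.25 ng/mL stock).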

[16] = qHTS assay to identify small molecule antagonists of the estrogen receptor beta (ER-beta) signaling pathway - cell viability counter screen (AID 1259382);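 further: HEK293T cells carrying ER-beta-UAS-bla reporter stimulated with estradiol; series mostly up to about 92 µM; nearly all actives have a fitted effect of over 55% in size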
Summary of the method: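 ER-beta-UAS-bla HEK293T cells (2,000/well, 2% charcoal-stripped FBS) were pre-incubated 6 hr at 37C, then given compound plus 1nM final 17-beta-estradiol for 16 hr. Viability was read in the same wells by CellTiter-Glo luminescence after 30 min at room temperature.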

[17] = qHTS assay to identify small molecule antagonists of the progesterone receptor (PR) signaling pathway - cell viability counter screen (AID 1346798); further: series mostly up to about 92 µM; nearly all actives have a fitted effect of over 50% in size
Summary of the method: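 Measures cytotoxicity in parallel with the PR antagonist reporter read: HEK293T PR-UAS-bla cells get compound and R5020 for 16 hr, and remaining viable cells are quantified by CellTiter-Glo luminescence.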

[18] = qHTS assay to identify small molecule agonists of the progesterone receptor (PR) signaling pathway - cell viability counter screen (AID 1346799; calls by dose curve; further: nearly all actives have a fitted effect of over 45% in size)
Summary of the method: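 Using the same plates as the PR reporter screen, HEK293T PR-UAS-bla cells received compounds for 16 hr at 37C and were then lysed with CellTiter-Glo; luminescence was read 30 min later at room temperature.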

[19] = qHTS assay to identify small molecule agonists of the estrogen receptor beta (ER-beta) signaling pathway - cell viability counter screen (AID 1259380); further: nearly all actives have a fitted effect of over 30% in size
Summary of the method: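 ER-beta-UAS-bla HEK293T cells in medium with 2% charcoal-stripped FBS were preincubated 6 hr at 37C, dosed with compound in DMSO for 16 hr, then after the bla read, CellTiter-Glo was added for 30 min at room temperature; luminescence recorded.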
On the % scale 0 is the no-effect control and ±100 the full control effect.

CCO[Si](CC(C)C)(OCC)OCC
inactive: outcome [1] | outcome [2] | outcome [3] | outcome [4] | Potency [5] | Potency [6] | outcome [7] | outcome [8] | Potency [9] | outcome [10] | outcome [11] | outcome [12] | Potency [13] | Potency [14] | outcome [15]

CN(C)CCCN(C)C
inactive: activity change, negative = cytotoxicity [1] 1.58% [at 8.39 µM] | viability change, negative = cytotoxic [2] -8.84% [at 8.39 µM] | viability change, negative = cytotoxic [3] 4.7% [at 8.39 µM] | activity change [4] 0.31% [at 8.39 µM] | activity change, negative = inhibition [5] 5.84% [at 8.39 µM] | activation [6] -0.616% [at 8.39 µM] | activity, negative = inhibition [7] 14.4% [at 8.39 µM] | activity change, negative = cytotoxicity [8] 4.3% [at 8.39 µM] | activity change, negative = cytotoxicity [16] -0.979% [at 8.39 µM] | activation [9] -2.43% [at 8.39 µM] | cAMP activity change [10] 3.11% [at 8.39 µM] | activity change, negative = inhibition [11] 4.29% [at 8.39 µM] | activity change, negative = cytotoxicity [12] 0.833% [at 8.39 µM] | activation [13] -0.0517% [at 8.39 µM] | activity change, negative = inhibition [14] 12.8% [at 8.39 µM] | activity change, negative = cytotoxicity [17] 5.2% [at 8.39 µM] | activity change, negative = cytotoxicity [18] 1.47% [at 8.39 µM] | viability change, negative = cytotoxic [15] -1.68% [at 6.97 µM]

CC[N+](C)(CC)CC
inactive: outcome [1] | outcome [2] | outcome [3] | outcome [4] | Potency [5] | Potency [6] | outcome [7] | outcome [8] | Potency [19] | outcome [12] | Potency [13] | Potency [14] | outcome [17] | outcome [15]

Nc1ccc(C(=O)NCC(=O)O)cc1
inactive: outcome [1] | outcome [2] | outcome [3] | outcome [4] | Potency [5] | Potency [6] | outcome [8] | Potency [19] | outcome [16] | Potency [9] | outcome [12] | Potency [13] | Potency [14] | outcome [17] | Potency [18] | outcome [15]
